From PubChem BioAssay (NCATS)
Unmarked numbers belong to inactive results. Inconclusive results are not listed. Activity calls are given as the source filed them. Unless noted, the call rests on the fitted dose curve; in most records, active means well fitted curve in either direction with a large enough effect (not every such curve was filed as active); inconclusive means small, poorly fitted or top-dose-only effect, or another doubt; inactive means flat fitted curve, though single readings scatter.

Assays:
[1] = biological target: Lysosomal acid glucosylceramidase (Homo sapiens) (UniProt P04062); experiment: Glucocerebrosidase-p2 (AID 348; in the data active means potency below about 10 µM; further: potency means the concentration at half of the fitted maximal effect); conditions: purified GBA, blue fluorogenic substrate, 40 min
Outline: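 Normal human glucocerebrosidase (0.2 nM) with blue fluorogenic substrate (80 uM final) in citrate/phosphate pH 5.9 with 10mM sodium taurocholate, 0.01% tween-20; 40 min RT, NaOH/glycine stop; fluorescence Ex 365/Em 440; AC50 from a titration from 0.6 nM upwards.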

[2] = AP1 Signaling Pathway (AID 357); conditions: ME-180 AP-1-bla reporter, EGF-induced, beta-lactamase ratio, 5 h; at 7.69 µM (top of the series) unless noted; further: on the % scale 0 is the no-effect control and ±100 the full control effect
Outline: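 ME-180 cells with beta-lactamase reporter under AP-1 response element, stimulated with EC50 EGF; compounds tested in titration series, 5 h at 37 °C. CCF4 substrate added 2.5 h at room temperature; 460/530 nm emission ratio gave %activity and AC50.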

[3] = biological target: Cytochrome P450 1A2 (Homo sapiens) (UniProt P05177); experiment: p450-cyp1a2 (AID 410; calls by dose curve; further: potency means the concentration at half of the fitted maximal effect;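 on activity change, negative = inhibition: -100% = full effect of reference inhibitor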); conditions: recombinant CYP1A2, luciferin-ME demethylation, luminescence; series mostly up to 11.4 µM
Outline: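 Luminescent demethylation readout: Luciferin-ME (100uM, equal to Km) turned over by 20nM CYP1A2 for 60 min at room temperature after NADPH regeneration addition, following 10 min compound preincubation. Normalization used 57 uM furafylline as full inhibition.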

[4] = biological target: Glucocorticoid receptor (Homo sapiens) (UniProt P04150); experiment: GR-GFP Redistribution (AID 450;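 active means compounds whose dose series gives a full or clear partial fitted curve of increased nuclear translocation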; further: potency means the concentration at half of the fitted maximal effect); conditions: U2OS GR-GFP nuclear translocation, laser cytometry, 2 h
[5] = biological target: Glucocorticoid receptor (Homo sapiens) (UniProt P04150); experiment: GR-EFC Redistribution (AID 451; calls by dose curve; further: potency means the concentration at half of the fitted maximal effect); conditions: CHO-K1 GR-EFC translocation, beta-gal luminescence, 2 h
Outline: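 CHO-K1 cells stably expressing nuclear-localized β-gal enzyme acceptor and GR fused C-terminally to the enzyme donor fragment; ligand-driven nuclear translocation restores β-gal by complementation. Compounds titrated up to 46 uM final, 2 h at 37 °C; luminescence read.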

[6] = biological target: Mitogen-activated protein kinase 10 (Mus musculus) (UniProt Q61831); experiment: JNK3 AlphaScreen Assay (AID 530); conditions: JNK3 lysate, c-Jun phosphorylation; series mostly up to 11.4 µM;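 further: kinase came from lysate of stimulated human HepG2 cells; signal reports phosphorylation of biotinylated GST-cJun 1-79 at Ser73 with 10 µM ATP; on the % scale 0 is the no-effect control and ±100 the full control effect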
Outline: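 Phosphorylation of biotinylated GST-cJun(1-79) at Ser73 is measured by AlphaScreen proximity luminescence. Enzyme is JNK3 in HepG2 lysates activated with interleukin-1beta and tumor necrosis factor alpha; ATP is 10 uM final.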

[7] = biological target: 3',5'-cyclic-AMP phosphodiesterase 4B (Homo sapiens) (UniProt Q07343); experiment: qHTS Assay for Inhibitors of PDE-IV (AID 607; active means well fitted activation curve with a large enough effect in the main read-out, with a control signal flat, not every such curve was filed as active; further: % of control where 0% means no effect); conditions: HEK293 ACTOne CNG channel cells, membrane potential fluorescence; series mostly up to 22.9 µM
Outline: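 HEK293 ACTOne cells with CNG channel (1000/well), endogenous PDE4; membrane potential dye, compounds up to 22.9 uM final. Fluorescence Ex 535/Em 590; RO 20-1724 (100 uM final) as reference.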

[8] = biological target: Cytochrome P450 3A4 (Homo sapiens) (UniProt P08684); experiment: qHTS Assay for Activators of Cytochrome P450 3A4 (AID 885; active means well fitted curve in the direction sought with a large enough effect; an effect the other way counts as inactive or inconclusive; further: nearly all actives have a fitted effect of over 65% in size); conditions: recombinant CYP3A4, Luciferin-PPXE luminescence, 60 min; series mostly up to 11.4 µM
Outline: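 Human CYP3A4 dealkylates Luciferin-PPXE to luciferin, which luciferase detection converts to light. Substrate was at its KM (25uM), buffer 200mM KPO4, reaction 60 min at RT.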

[9] = biological target: Cytochrome P450 2D6 (Homo sapiens) (UniProt P10635); experiment: qHTS Assay for Inhibitors and Substrates of Cytochrome P450 2D6 (AID 891; active means well fitted curve in the direction sought with a large enough effect; an effect the other way counts as inactive or inconclusive; further: potency means the concentration at half of the fitted maximal effect; nearly all actives have a fitted effect of over 60% in size); conditions: recombinant CYP2D6, luciferin-ME EGE luminescence; series mostly up to 11.4 µM
Outline: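 Luminescent read-out of luciferin formed by 5 nM human CYP2D6 demethylating 30 uM Luciferin-ME EGE (Km level) over 60 min at room temperature after NADPH regeneration addition. Data normalized to full inhibition by 1.43 uM quinidine.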

[10] = NFAT Signaling Pathway (AID 444); conditions: Jurkat NFAT-bla M1, carbachol, beta-lactamase ratio, 5 h; at 7.69 µM (top of the series) unless noted;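 further: carbachol stimulus at about its EC50 of 1 µM final; on the % scale 0 is the no-effect control and ±100 the full control effect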
Outline: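 Jurkat cells carrying an NFAT-driven β-lactamase reporter and co-transfected muscarinic M1 receptor were treated with compound plus carbachol (1 uM final, an EC50 level) for 5 h at 37 °C. CCF4 loading followed for 1 h at RT; 460/530 nm ratio gave %activity.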

[11] = Stat Signaling Pathway (AID 446); conditions: ME-180 SIE beta-lactamase reporter, IL-6 stimulated, 5 h; at 7.69 µM (top of the series) unless noted;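 further: ME-180 cervical cancer cells given 40 pM IL-6 alongside compound; SIE-controlled beta-lactamase reporter measured as 460/530 nm FRET emission ratio; on the % scale 0 is the no-effect control and ±100 the full control effect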
Outline: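 Normalization used AC90 stimulation (300 pM IL-6) and AC90 inhibition (125 nM pan-JAK inhibitor at 40 pM IL-6). The underlying signal is SIE-driven beta-lactamase in ME-180 cells after 5 h IL-6 exposure with compound.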

[12] = biological target: Cytochrome P450 2C9 (Homo sapiens) (UniProt P11712); experiment: qHTS Assay for Inhibitors and Substrates of Cytochrome P450 2C9 (AID 883; active means well fitted curve in the direction sought with a large enough effect; an effect the other way counts as inactive or inconclusive; further: potency means the concentration at half of the fitted maximal effect; nearly all actives have a fitted effect of over 60% in size); conditions: recombinant CYP2C9, luciferin-H luminescence, 60 min; series mostly up to 11.4 µM
Outline: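 CYP2C9 deoxyluciferin hydroxylation, 37C, 60 min with NADPH regeneration; 10nM enzyme, 100uM Luciferin-H (KM). Glo detection reagent stopped reaction; luminescence normalized to sulphaphenazole (57uM) full inhibition.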

[13] = biological target: Cytochrome P450 2C19 (Homo sapiens) (UniProt P33261); experiment: qHTS Assay for Inhibitors and Substrates of Cytochrome P450 2C19 (AID 899; active means well fitted curve in the direction sought with a large enough effect; an effect the other way counts as inactive or inconclusive; further: potency means the concentration at half of the fitted maximal effect; nearly all actives have a fitted effect of over 60% in size); conditions: recombinant CYP2C19, luciferin-H EGE luminescence; series mostly up to 11.4 µM
Outline: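 In 50mM KPO4, the reaction held 5nM enzyme and KM-level (10uM) Luciferin-H EGE; it ran 60 min at 37C after NADPH regeneration and a 10 min compound preincubation. Luminescence values were scaled to 57uM ketoconazole as complete inhibition.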

[14] = qHTS Assay for Identification of Small Molecule Agonists for Hypoxia Response Element Signaling Pathway (AID 914; active means well fitted activation curve with a large enough effect in the signal ratio, with a control signal flat, not every such curve was filed as active; the % refers to the signal ratio; further: % of control where 0% means no effect); conditions: ME-180 (cervical carcinoma) HRE-bla reporter, beta-lactamase ratio, CoCl2, 17 h; activation: hits give high values
Outline: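 Cells were plated overnight, pin-dosed with compound in a titration series, co-stimulated with EC50 CoCl2 and incubated 17 hours at 37 degrees Celsius. CCF4 substrate was then loaded, and AC50 values came from the 460nm/530nm ratio.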

Glucocorticoid receptor (Homo sapiens), sequence (P04150 whole entry, looked up, the tested form may be a part): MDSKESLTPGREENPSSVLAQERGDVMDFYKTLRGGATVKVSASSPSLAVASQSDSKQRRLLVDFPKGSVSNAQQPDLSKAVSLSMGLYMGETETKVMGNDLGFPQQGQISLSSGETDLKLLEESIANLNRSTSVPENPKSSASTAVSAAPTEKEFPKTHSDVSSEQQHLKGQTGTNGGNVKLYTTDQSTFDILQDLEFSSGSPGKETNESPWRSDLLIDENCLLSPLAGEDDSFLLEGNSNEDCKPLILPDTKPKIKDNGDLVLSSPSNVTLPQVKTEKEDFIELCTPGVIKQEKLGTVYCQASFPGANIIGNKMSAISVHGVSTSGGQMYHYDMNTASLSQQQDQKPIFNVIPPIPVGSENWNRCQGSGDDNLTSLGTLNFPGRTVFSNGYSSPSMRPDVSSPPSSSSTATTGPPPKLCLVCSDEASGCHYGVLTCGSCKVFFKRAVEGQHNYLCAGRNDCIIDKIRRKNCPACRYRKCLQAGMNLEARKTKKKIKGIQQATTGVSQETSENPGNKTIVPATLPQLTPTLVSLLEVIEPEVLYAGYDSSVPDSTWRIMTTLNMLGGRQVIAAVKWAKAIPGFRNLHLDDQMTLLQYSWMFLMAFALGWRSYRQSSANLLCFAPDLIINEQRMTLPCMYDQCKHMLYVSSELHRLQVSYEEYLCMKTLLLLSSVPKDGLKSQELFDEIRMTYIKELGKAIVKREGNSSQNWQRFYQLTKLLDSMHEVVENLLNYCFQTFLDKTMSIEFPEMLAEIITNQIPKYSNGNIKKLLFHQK
Lysosomal acid glucosylceramidase (Homo sapiens), sequence (P04062 whole entry, looked up): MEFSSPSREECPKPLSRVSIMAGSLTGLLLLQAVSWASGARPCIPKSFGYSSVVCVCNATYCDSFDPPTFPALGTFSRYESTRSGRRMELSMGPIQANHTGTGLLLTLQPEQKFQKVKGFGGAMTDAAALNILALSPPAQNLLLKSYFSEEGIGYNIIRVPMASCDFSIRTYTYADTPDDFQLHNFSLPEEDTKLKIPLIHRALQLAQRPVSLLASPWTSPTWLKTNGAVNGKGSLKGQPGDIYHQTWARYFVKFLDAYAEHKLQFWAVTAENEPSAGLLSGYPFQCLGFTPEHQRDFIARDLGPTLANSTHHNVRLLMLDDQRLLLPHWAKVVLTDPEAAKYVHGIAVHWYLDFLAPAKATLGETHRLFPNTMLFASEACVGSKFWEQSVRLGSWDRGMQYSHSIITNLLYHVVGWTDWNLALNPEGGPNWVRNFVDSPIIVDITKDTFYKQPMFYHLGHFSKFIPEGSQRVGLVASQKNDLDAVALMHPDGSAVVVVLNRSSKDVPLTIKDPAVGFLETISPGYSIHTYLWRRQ
Cytochrome P450 1A2 (Homo sapiens), sequence (P05177 whole entry, looked up): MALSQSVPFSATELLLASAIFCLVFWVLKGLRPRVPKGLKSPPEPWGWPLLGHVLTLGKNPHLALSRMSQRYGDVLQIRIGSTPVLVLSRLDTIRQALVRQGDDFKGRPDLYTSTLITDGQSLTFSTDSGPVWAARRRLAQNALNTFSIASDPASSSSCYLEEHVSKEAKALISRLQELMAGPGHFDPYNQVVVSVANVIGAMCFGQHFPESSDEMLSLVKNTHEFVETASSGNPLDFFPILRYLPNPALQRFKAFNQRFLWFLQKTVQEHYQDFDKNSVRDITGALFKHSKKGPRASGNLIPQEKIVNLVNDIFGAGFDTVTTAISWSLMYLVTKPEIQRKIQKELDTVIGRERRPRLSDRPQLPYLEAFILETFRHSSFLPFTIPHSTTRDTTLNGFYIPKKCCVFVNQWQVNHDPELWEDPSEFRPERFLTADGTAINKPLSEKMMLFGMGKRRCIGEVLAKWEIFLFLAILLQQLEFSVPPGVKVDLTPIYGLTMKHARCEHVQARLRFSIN
3',5'-cyclic-AMP phosphodiesterase 4B (Homo sapiens), sequence (Q07343 whole entry, looked up): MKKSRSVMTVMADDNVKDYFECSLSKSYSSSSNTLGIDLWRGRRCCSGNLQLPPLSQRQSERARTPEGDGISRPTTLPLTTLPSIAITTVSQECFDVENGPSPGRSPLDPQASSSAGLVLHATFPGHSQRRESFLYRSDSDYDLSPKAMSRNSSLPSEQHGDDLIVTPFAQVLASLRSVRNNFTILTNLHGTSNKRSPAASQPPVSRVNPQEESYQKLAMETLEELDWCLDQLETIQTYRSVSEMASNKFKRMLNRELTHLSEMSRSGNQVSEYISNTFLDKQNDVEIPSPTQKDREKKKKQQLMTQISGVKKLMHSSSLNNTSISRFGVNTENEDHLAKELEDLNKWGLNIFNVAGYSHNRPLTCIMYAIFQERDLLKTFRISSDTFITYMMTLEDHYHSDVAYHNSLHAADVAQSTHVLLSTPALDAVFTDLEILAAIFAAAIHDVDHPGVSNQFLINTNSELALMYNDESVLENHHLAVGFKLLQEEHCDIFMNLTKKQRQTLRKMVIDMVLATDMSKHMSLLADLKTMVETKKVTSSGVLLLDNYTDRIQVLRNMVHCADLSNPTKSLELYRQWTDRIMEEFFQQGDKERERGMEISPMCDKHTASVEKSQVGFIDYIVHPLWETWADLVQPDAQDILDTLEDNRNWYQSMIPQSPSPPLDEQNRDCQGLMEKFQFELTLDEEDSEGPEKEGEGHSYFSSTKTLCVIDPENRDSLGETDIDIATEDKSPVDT
Cytochrome P450 2C19 (Homo sapiens), sequence (P33261 whole entry, looked up): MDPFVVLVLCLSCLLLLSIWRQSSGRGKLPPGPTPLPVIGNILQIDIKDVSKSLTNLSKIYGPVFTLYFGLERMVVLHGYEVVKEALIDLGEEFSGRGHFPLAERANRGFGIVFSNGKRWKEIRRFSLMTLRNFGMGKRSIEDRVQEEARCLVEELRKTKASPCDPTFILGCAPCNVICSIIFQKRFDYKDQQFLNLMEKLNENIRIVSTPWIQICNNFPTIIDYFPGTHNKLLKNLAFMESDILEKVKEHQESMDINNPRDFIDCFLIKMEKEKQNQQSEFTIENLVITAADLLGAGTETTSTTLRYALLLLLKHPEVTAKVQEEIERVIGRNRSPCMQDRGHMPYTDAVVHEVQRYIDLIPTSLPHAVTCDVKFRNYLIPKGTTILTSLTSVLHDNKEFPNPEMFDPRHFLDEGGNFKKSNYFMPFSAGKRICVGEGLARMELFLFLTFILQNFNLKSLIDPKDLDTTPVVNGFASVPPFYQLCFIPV
Cytochrome P450 2D6 (Homo sapiens), sequence (P10635 whole entry, looked up): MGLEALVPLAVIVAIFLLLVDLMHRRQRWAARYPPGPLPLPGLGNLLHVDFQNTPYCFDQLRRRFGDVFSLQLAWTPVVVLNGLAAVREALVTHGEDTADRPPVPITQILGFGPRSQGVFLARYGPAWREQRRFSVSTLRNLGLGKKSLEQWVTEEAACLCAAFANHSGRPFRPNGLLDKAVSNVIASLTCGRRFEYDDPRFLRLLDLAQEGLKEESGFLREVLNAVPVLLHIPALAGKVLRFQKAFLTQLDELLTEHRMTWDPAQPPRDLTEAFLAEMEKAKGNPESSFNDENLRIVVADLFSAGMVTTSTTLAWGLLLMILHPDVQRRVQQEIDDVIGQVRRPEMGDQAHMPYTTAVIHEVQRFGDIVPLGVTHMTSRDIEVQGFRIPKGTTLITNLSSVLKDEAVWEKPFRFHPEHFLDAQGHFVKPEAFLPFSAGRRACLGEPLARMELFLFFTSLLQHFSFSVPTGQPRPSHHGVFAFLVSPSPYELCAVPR
Cytochrome P450 3A4 (Homo sapiens), sequence (P08684 whole entry, looked up): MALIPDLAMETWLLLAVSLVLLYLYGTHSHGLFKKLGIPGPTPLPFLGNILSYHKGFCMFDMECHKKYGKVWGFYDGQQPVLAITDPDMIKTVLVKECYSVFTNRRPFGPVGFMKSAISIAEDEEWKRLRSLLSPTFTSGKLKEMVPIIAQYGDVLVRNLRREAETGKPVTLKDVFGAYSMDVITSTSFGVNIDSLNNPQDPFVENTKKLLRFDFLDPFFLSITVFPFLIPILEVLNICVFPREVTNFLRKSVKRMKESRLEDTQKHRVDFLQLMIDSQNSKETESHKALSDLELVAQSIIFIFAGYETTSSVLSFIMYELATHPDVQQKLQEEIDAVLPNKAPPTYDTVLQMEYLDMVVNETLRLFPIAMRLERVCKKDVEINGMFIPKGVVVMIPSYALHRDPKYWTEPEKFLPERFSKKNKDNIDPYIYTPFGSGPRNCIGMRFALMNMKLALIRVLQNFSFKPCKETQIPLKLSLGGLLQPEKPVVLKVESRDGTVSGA
Cytochrome P450 2C9 (Homo sapiens), sequence (P11712 whole entry, looked up): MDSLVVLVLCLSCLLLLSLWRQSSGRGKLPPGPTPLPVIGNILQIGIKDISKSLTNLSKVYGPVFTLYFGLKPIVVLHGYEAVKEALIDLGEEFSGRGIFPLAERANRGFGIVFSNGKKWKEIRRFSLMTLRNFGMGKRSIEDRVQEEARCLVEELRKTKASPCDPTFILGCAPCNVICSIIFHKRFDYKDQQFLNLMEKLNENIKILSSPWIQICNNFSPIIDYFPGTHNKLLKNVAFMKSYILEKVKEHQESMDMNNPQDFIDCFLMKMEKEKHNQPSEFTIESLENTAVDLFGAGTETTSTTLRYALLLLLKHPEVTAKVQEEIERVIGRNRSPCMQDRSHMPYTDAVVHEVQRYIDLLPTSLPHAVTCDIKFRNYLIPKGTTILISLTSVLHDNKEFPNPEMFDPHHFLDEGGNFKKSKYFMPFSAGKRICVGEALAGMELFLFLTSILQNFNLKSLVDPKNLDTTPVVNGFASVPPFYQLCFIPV

## O=[N+]([O-])c1cccc(/C=N\Nc2ccc3ccccc3n2)c1O
[1]
  Potency: > 11.4 µM
[2]
  activity change, negative = inhibition: -13.9%
[3]
  Potency: 0.794 µM (active)
[4]
  Potency: > 46 µM
[5]
  Potency: > 9.22 µM
[6]
  Potency: inactive
[7]
  Potency: inactive
[8]
  Potency: inactive
[9]
  Potency: 3.16 µM (active)

## O=C(O)Cc1[nH]cnc1C(=O)O
[1]
  Potency: > 11.4 µM
[2]
  activity change, negative = inhibition: -11%
[10]
  activity change, negative = inhibition: 7.88%
[11]
  activity, negative = inhibition: -3.92%
[4]
  Potency: > 46 µM
[5]
  Potency: > 9.22 µM

## CC1(C)S[C@@H]2[C@H](NC(=O)C3(N)CCCCC3)C(=O)N2[C@@H]1C(=O)O
[1]
  Potency: > 11.4 µM
[2]
  activity change, negative = inhibition: -5.88%
[10]
  activity change, negative = inhibition: 9.48%
[11]
  activity, negative = inhibition: 0.508%
[4]
  Potency: > 46 µM
[5]
  Potency: > 9.22 µM
[6]
  Potency: inactive

## COc1ccc2ccccc2c1/C=C\C(=O)c1ccccc1
[1]
  Potency: > 11.4 µM
[2]
  activity change, negative = inhibition: -15.4%
[3]
  Potency: 3.16 µM (active)
[4]
  Potency: > 46 µM
[5]
  Potency: > 9.22 µM
[6]
  Potency: inactive
[7]
  Potency: inactive
[12]
  Potency: 1.26 µM (active)
[8]
  Potency: inactive
[13]
  Potency: 0.316 µM (active)
[14]
  activation: 22.5%

## N/N=C1/c2ccccc2N[C@H]1OC(=O)Nc1ccccc1
[1]
  Potency: > 11.4 µM
[2]
  activity change, negative = inhibition: -4.61%
[3]
  Potency: 0.501 µM (active)
[11]
  activity, negative = inhibition: -9.98%
[5]
  Potency: > 9.22 µM
[6]
  Potency: inactive
[7]
  Potency: inactive
[9]
  Potency: 3.16 µM (active)

## Nc1nc(SCc2ccccn2)c2ncn(C3CCCC3)c2n1
[1]
  Potency: > 11.4 µM
[2]
  activity change, negative = inhibition: -14.6%
[10]
  activity change, negative = inhibition: 9.85%
[11]
  activity, negative = inhibition: 4.58%
[4]
  Potency: > 46 µM
[5]
  Potency: > 9.22 µM
[6]
  Potency: inactive

## c1ccc(B2OC[C@@H]3OB(c4ccccc4)O[C@H]([C@@H]4COB(c5ccccc5)O4)[C@@H]3O2)cc1
[1]
  Potency: > 11.4 µM
[2]
  activity change, negative = inhibition: -8.96%
[10]
  activity change, negative = inhibition: 19.9%
[11]
  activity, negative = inhibition: -6.35%
[4]
  Potency: > 46 µM
[5]
  Potency: > 9.22 µM
[6]
  Potency: inactive

## O=[N+]([O-])c1ccc([C@@H](Nc2ccccc2)c2ccc3cccnc3c2O)cc1
[1]
  Potency: > 11.4 µM
[2]
  activity change, negative = inhibition: -13.7%
[3]
  activity change, negative = inhibition: -21.3% [at 2.29 µM]
[4]
  Potency: > 46 µM
[5]
  Potency: > 9.22 µM
[6]
  Potency: inactive
[7]
  Potency: inactive
[13]
  Potency: 3.98 µM (active)

## O=C1c2ccccc2-c2ccc(N=[N+]([O-])c3ccc4c(c3)C(=O)c3ccccc3-4)cc21
[1]
  Potency: > 11.4 µM
[2]
  activity change, negative = inhibition: 5.38%
[10]
  activity change, negative = inhibition: 10.2%
[11]
  activity, negative = inhibition: 7.21%
[4]
  Potency: > 46 µM
[5]
  Potency: > 9.22 µM
[6]
  Potency: inactive
